Records with an inconclusive call do not appear. Entries that show only a call come without a potency. Unmarked numbers belong to inactive results. Calls of active or inactive are those of the source. The call rests on the fitted dose curve; in most records, active means well fitted cell-killing curve with a large enough effect; inconclusive means small, poorly fitted or top-dose-only effect; inactive means no such curve, though single readings can be large or run the other way.
Potency means the concentration at half of the fitted maximal effect.

The nature of the assay: qHTS of pediatric cancer cell lines to identify multiple opportunities for drug repurposing: Primary screen for NB-EBc1 cells (AID 1347095). The conditions noted are these: NB-EBc1 neuroblastoma viability, CellTiter-Glo luminescence, 48 h; series mostly up to 46 µM. From the text: Drug repurposing or repositioning has been offered as a strategy for drug development in oncology programs. This approach has special potential for childhood cancers and other rare or orphan diseases, where the expected return on new drug development has been a disincentive to pharmaceuticals. […] In this project we exploit the poly-pharmacology of drugs to discover new indications via phenotypic screening of a panel of 19 well-characterized cell lines derived from solid tumors seen in children and adolescents. The goal is to identify approved drugs with previously unrecognized anticancer properties that has the potential to reveal new mechanisms and biological processes involved in carcinogenesis or drug resistance. We employed a titration-based paradigm (quantitative high-throughput screening or qHTS), where all compounds were tested at multiple concentrations for their effect on cell viability. Concentration-response curves (CRCs) were derived directly from the primary screen, and both potency and efficacy values were used to identify compounds with robust bioactivity profiles. We screened the NIH Chemical Genomics Center (NCGC) Pharmaceutical Collection (NPC) and Mechanism Interrogation Plate (MIPE) small molecule collections of approved and investigational compounds against these cell lines; and measured metabolically active cells after 48 hours of compound treatment as a proxy for cell viability. […] Assay Submitter: Nathalia J. Martinez, National Center for Advancing Translational Sciences, National Institutes of Health, Rockville, MD, USA; email: natalia.martinez@nih.gov Shen, M et al. Quantitative high-throughput phenotypic screening of pediatric cancer cell lines identifies multiple opportunities for drug repurposing. Oncotarget 2017 Dec 19;9(4):4758-4772. PMID 29435139.
The cells were obtained from University of North Carolina (UNC), Pediatric Preclinical Testing Program (PPT), and Coriell Institute (CI). qHTS cell viability assay: Cells were assayed in growth media at a density of 500-1,000 cells/well. Five microliters of cells were dispensed into 1,536-well, white, solid-bottom, TC-treated plates (Greiner Bio One) using a multidrop dispenser and incubated at 37 degrees C, 5% CO2, under a humidified atmosphere for 5 hours. Twenty-three nanoliters of compounds and controls (neutral control DMSO or positive control bortezomib at final concentration of 2.3 µM) were subsequently transferred by Kalypsys pintool. For primary screens, the MIPE collection was tested at 11-point dilutions (final concentrations range from 0.78 nM to 46 µM) and the NPC collection at 8-point dilutions (final concentrations range from 0.59 nM to 46 µM). Compounds tested in follow-up screens were assayed at 11-point dilutions. Cells were incubated for 48 hours, followed by addition of 3 µL of CellTiter-Glo (Promega). After a 15 min incubation at room temperature, samples were analyzed for luminescence intensity using a ViewLux High-throughput CCD imager equipped with clear filters.
On the technique in general: Quantitative high-throughput screening tests each substance at several concentrations.
As to `C[N+](C)(C)CCOC(N)=O`, the Potency result is “inactive”. Regarding `O=C(O)CP(=O)(O)O`, the Potency entry is “inactive”.

On to `Brc1c(NC2=NCCN2)ccc2nccnc12`, for which the Potency entry was “inactive”.

For `CC(N=C(NC#N)Nc1ccncc1)C(C)(C)C` (stereo not given), the Potency entry is “inactive”. Turning to `CN=C(NC#N)NCCSCc1nc[nH]c1C`, the Potency result is “inactive”. Regarding `C[N+](C)(C)CCCCCCCCCC[N+](C)(C)C`, the Potency entry is “inactive”. Turning to `O=C(O)CN(CCOCCOCCN(CC(=O)O)CC(=O)O)CC(=O)O`, the activity change, negative = cytotoxic is 21.8% [at 0.597 µM]. For the compound `C[C@]12CC[C@@H]3c4ccc(O)cc4C[C@@H](CCCCCCCCCS(=O)CCCC(F)(F)C(F)(F)F)[C@H]3[C@@H]1CC[C@@H]2O` (stereo not given in full), the Potency entry was “inactive”. Consider `CCCCOCCOCCOCc1cc2c(cc1CCC)OCO2`, for which the Potency entry was “inactive”.

Consider `Cc1ccc(/C(=C\CN2CCCC2)c2ccccn2)cc1`, for which the Potency entry is “inactive”.

As to `COCCCC/C(=N\OCCN)c1ccc(C(F)(F)F)cc1`, the Potency entry was “inactive”. In the case of `NC/C=C/C(=O)O`, the Potency result is “inactive”. Same read-out and setting: as for `CN1C[C@H](C(=O)N[C@]2(C)O[C@@]3(O)[C@@H]4CCCN4C(=O)[C@H](Cc4ccccc4)N3C2=O)C[C@@H]2c3cccc4[nH]cc(c34)C[C@H]21`, the entry is “inactive”; as for `O=C(O)CN(CCN(CC(=O)O)CC(=O)O)CCN(CC(=O)O)CC(=O)O`, “inactive”; as for `CCN(CC)CC(=O)Nc1c(C)cccc1C`, “inactive”. Still for that read-out and setting: next, `C[C@H](CS)C(=O)N1CCC[C@H]1C(=O)O`: “inactive”. As to `NC(N)=N/N=C/c1c(Cl)cccc1Cl`, the Potency result is “inactive”.

Take `CCO/C([O-])=N/c1c[n+](N2CCOCC2)no1`: the Potency result is “inactive”. Consider `CN(C(=O)CCCOc1ccc2[nH]c(=O)ccc2c1)C1CCCCC1`, for which the Potency result was “inactive”.

As to `NC1=NCC2c3ccccc3Cc3ccccc3N12` (stereo not given), the Potency result was “inactive”. With `C[C@]12CCC(=O)C=C1CC[C@@H]1[C@@H]2C(=O)C[C@@]2(C)[C@H]1CC[C@]2(O)C(=O)CO`, the Potency result was “inactive”. For the compound `CSc1ccc(C(=O)c2[nH]c(=O)[nH]c2C)cc1`, the Potency result is “inactive”. As to `C[n+]1cc2c3c(ccc2c2ccc4cc5c(cc4c21)OCO5)OCO3`, the Potency is 1030 nM (active).

On to `NC(Cc1ccc(Cl)cc1)C(=O)O` (stereo not given), for which the activity change, negative = cytotoxic is 23.4% [at 0.597 µM].

As for `C#CCN(C)CCCOc1ccc(Cl)cc1Cl`, the Potency entry is “inactive”. In the case of `COc1ccc(CCN(C)CCCC(C#N)(c2cc(OC)c(OC)c(OC)c2)C(C)C)cc1OC` (stereo not given), the Potency entry is “inactive”. Take `C=CCc1ccccc1OCC(O)CNC(C)C` (stereo not given): the Potency result is “inactive”. On to `CC(C)NCC(O)c1cc(O)cc(O)c1` (stereo not given), for which the Potency entry is “inactive”.

Consider `CCN(Cc1ccncc1)C(=O)C(CO)c1ccccc1` (stereo not given), for which the Potency result was “inactive”. The same measure, in the same setting: as for `COc1ccc([C@@H]2Sc3ccccc3N(CCN(C)C)C(=O)[C@@H]2OC(C)=O)cc1`, the entry is “inactive”; as for `CCn1cc(C(=O)O)c(=O)c2cc3c(cc21)OCO3`, “inactive”.

As to `C[C@]12C=CC(=O)C=C1CC[C@H]1[C@@H]3C[C@@H](O)[C@](O)(C(=O)CO)[C@@]3(C)C[C@H](O)[C@@]12F`, the Potency entry is “inactive”.

For `CC(C(=O)O)c1ccc(CC2CCCC2=O)cc1` (stereo not given), the Potency result is “inactive”. `C[C@]12CCC(=O)C=C1CC[C@@H]1[C@@H]2CC[C@@]2(C)[C@H]1CC[C@]2(O)C(=O)CO`: the Potency result was “inactive”. Take `CN1C(=O)CC[C@H]1c1cccnc1`: the Potency result is “inactive”. On to `COC(=O)[C@@H](N)Cc1ccc(O)c(O)c1`, for which the Potency entry was “inactive”. As for `CCCN1C[C@H](CSC)C[C@@H]2c3cccc4[nH]cc(c34)C[C@H]21`, the Potency entry is “inactive”. Same read-out and setting: as for `NS(=O)(=O)c1cc2c(cc1Cl)NC(C1CC3C=CC1C3)NS2(=O)=O` (stereo not given), the entry is “inactive”; as for `CC(C)[N+](C)(CCOC(=O)C1c2ccccc2Oc2ccccc21)C(C)C`, “inactive”.

As to `CCOC(=O)C1=C(C)NC(C)=C(C(=O)OC)C1c1cccc([N+](=O)[O-])c1` (stereo not given), the Potency result is “inactive”.

For the origin of these results see PubChem BioAssay (NCATS).
